Measured values published in PubChem BioAssay (NCATS).
Inconclusive results are not listed. The source made the active and inactive calls. The call rests on the fitted dose curve; in most records, active means well fitted curve in the direction sought with a large enough effect; inconclusive means small, poorly fitted or top-dose-only effect, or another doubt; inactive means no such curve, though single readings can be large; an effect the other way counts as inactive or inconclusive.

Assays:
[1] = target: Cellular tumor antigen p53 (Homo sapiens) (UniProt P04637); test: Primary qHTS for small molecule compounds that upregulate eGFP-tagged delta133p53alpha (in N-terminal) cells. (AID 2060322); settings: NCI-H358 eGFP-delta133p53alpha fluorescence, 24 h; activation: active compounds read high;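 further: series mostly up to about 56 µM; 0% = DMSO vehicle and 100% = reference activator; nearly all actives have a fitted effect of over 75% in size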
Cellular tumor antigen p53 (Homo sapiens), sequence (P04637 whole entry, looked up): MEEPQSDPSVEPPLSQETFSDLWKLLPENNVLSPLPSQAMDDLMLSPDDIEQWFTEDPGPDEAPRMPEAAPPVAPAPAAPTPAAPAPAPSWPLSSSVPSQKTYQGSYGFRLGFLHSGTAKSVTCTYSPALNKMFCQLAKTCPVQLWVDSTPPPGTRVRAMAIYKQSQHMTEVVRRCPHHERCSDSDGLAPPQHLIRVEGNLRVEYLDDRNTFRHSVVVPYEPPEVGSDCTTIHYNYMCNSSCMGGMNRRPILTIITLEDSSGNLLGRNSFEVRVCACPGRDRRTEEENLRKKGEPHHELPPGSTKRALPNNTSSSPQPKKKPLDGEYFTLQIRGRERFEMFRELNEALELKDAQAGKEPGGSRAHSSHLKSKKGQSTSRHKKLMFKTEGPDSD
Procedure, shortened: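 NCI-H358 cells pre-induced 24 h with 10 ng/ml doxycycline to express N-terminal eGFP-delta133p53alpha, then dosed 24 h at 37C without doxycycline; fixed, Hoechst-stained, GFP intensity by laser scanning cytometry, normalized to DMSO (0%) and 57.5 uM 5-azacytidine (100%).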

[2] = target: Aldehyde dehydrogenase, mitochondrial (Homo sapiens) (UniProt P05091); test: qHTS for Inhibitors of the Aldehyde Dehydrogenase Family (ALDH2) Primary screen (AID 2061308);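 further: plate controls were vehicle for no effect and reference inhibitor for full effect; nearly all actives have a fitted effect of over 55% in size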
[3] = target: Retinaldehyde dehydrogenase 3 (Homo sapiens) (UniProt P47895); test: qHTS for Inhibitors of the Aldehyde Dehydrogenase Family (ALDH1A3) Validation screen (AID 2061312); further: on the % scale 0 is the no-effect control and ±100 the full control effect; nearly all actives have a fitted effect of over 45% in size
[4] = target: Retinaldehyde dehydrogenase 3 (Homo sapiens) (UniProt P47895); test: qHTS for Inhibitors of the Aldehyde Dehydrogenase Family (ALDH1A3) Primary screen (AID 2061315);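 further: plate controls were DMSO vehicle for no effect and reference inhibitor for full effect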

CCCCCCOC(=O)/N=C(\N)c1ccc(NCc2nc3cc(C(=O)N(CCC(=O)OCC)c4ccccn4)ccc3n2C)cc1
inactive: activation [1] -0.955% | Potency [2] | Potency [3] | Potency [4]

CN[C@@H]1[C@@H](O)[C@@H](O[C@@H]2[C@@H](O)[C@H](O[C@H]3O[C@@H]([C@@H](C)NC)CC[C@H]3N)[C@@H](N)C[C@H]2N)OC[C@]1(C)O
inactive: activation [1] -8.59% | Potency [2] | Potency [3] | Potency [4]

c1ccc(Nc2nc3c(s2)CCCc2[nH]ncc2-3)nc1
inactive: activation [1] 8.59% | Potency [2] | Potency [3] | Potency [4]

CNC(=O)c1ccc2c(c1)CCO[C@H]2CCN1CCN(c2ccc(C(N)=O)cc2)CC1
inactive: activation [1] 8.11% | Potency [2] | Potency [3] | Potency [4]

CCCCc1nc(Cl)c(CO)n1Cc1ccc(-c2ccccc2-c2nnn[nH]2)cc1
inactive: activation [1] -18.1% | Potency [2] | Potency [3] | Potency [4]

Cn1nc(C(C)(C)C)cc1C(=O)NC(Cc1cccc(Cl)c1)C(=O)NCC#N (stereo not given)
inactive: activation [1] -4.3% | Potency [2] | Potency [3] | Potency [4]

CC(C)S(=O)(=O)Nc1ccc(F)c(C(=O)c2c[nH]c3ncc(-c4cccnc4)cc23)c1F
inactive: activation [1] 28.6% | Potency [2] | Potency [3] | Potency [4]

CCC(COC)n1nnc2c(Nc3ccc(OC)cc3C)nc(C)cc21 (stereo not given)
inactive: activation [1] -5.25% | Potency [2] | Potency [3] | Potency [4]

CCOCCn1nc(CC)c2nc(N3CCC(C(=O)O)CC3)nc(Nc3cc(C)ccn3)c21
inactive: activation [1] 0% | Potency [2] | Potency [3] | Potency [4]

Cc1cc(OCCCS(C)(=O)=O)cc(C)c1-c1cccc(COc2ccc3c(c2)OCC3CC(=O)O)c1 (stereo not given)
inactive: activation [1] 6.68% | Potency [2] | Potency [3] | Potency [4]
